High-throughput results: PubChem, National Center for Advancing Translational Sciences (NCATS)
TGFb inhibitor: inhibitors of TGF-b signaling | HepG2 CAGA-GFP TGF-b/SMAD3 reporter, GFP fluorescence, 18 h; TGF-beta stimulated, 500 pg/mL final | Potency, µM (series often up to 46.1 µM), without a hit: top-dose activity, negative = inhibition, hits mostly inhibitors | 410,000 tested, 1.2% active | AID 588855; note: % is set by controls: 0 for no effect and ±100 for the full control effect; nearly all actives have a fitted effect of over 65% in size
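GFP signal (ex488/em500-530) from TGF-beta-stimulated HEPG2 CAGA-GFP cells, 500 pg/mL final, 18 h at 37 degrees C in DMEM plus 1% FBS, normalized to unstimulated and DMSO-stimulated controls.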
TDP1 cell noCPT: qHTS for Inhibitors of human tyrosyl-DNA phosphodiesterase 1 (TDP1): qHTS in cells in absence of CPT. DT40 Tdp1-/- hTDP1 cells, no CPT, ATP luminescence, 48 h. Potency, µM (titrated, usually from 46.2 µM), without a hit: at the top dose activity change, negative = growth inhibition, usual class: inhibitors. 420,000 tested, 15% active. AID 686978, 2013; note: % is set by controls: 0 for no effect and ±100 for the full control effect; nearly all actives have a fitted effect of over 55% in size
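Cells were dispensed at 400 per well, compounds added by pin tool, plates incubated ≥48 hr at 37 °C, then CellTiter-Glo added for 30 min at room temperature before luminescence reading. Line: DT40 Tdp1-/- complemented with hTDP1; camptothecin omitted.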
TDP1 cell CPT: growth inhibition of DT40 Tdp1-/-;hTDP1 cells with camptothecin (screen for TDP1 inhibitors) | AID 686979 | 420,000 tested, 12% active | chicken DT40 Tdp1-/-;hTDP1 cells + 20 nM CPT, ATP luminescence, 48 h | Potency, µM (top dose mostly 46.2 µM), inactives show top-dose activity change, negative = growth inhibition, most hits filed as inhibitors; note: % is set by controls: 0 for no effect and ±100 for the full control effect; nearly all actives have a fitted effect of over 55% in size
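Chicken DT40 Tdp1-/- cells complemented with human TDP1, 400 cells/well, exposed to compounds plus 20 nM camptothecin for at least 48 h at 37 C; viability read as ATP content by CellTiter-Glo luminescence.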
HepG2 viability: counter-screen for TGF-b inhibitors: cytotoxicity in HepG2 cells; Potency, µM (highest dose often 46.1 µM), for inactives: at the top dose activity change, negative = cytotoxicity, actives largely listed as cytotoxic; HepG2 CAGA-GFP viability, ATP luminescence, 18 h; 410,000 tested, 0.76% active
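CellTiter-Glo luminescence gave cytotoxicity after 18 hours at 37 degrees C. The cells were HepG2 CAGA-GFP in 1% FBS DMEM, stimulated with 500 pg/mL TGF-beta after compound addition. %Activity was normalised to no-cell wells (complete cell-killing) and DMSO (no toxicity), and curves were fitted and classified.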
HT1080 IDH1KD tx: kills HT-1080 cells with IDH1 knockdown; HT-1080 IDH1 knockdown viability, ATP luminescence, 48 h; 360,000 tested, 2% active; Potency, µM (highest dose often 46.1 µM), for the others: top-dose activity, negative = toxicity, actives largely listed as cytotoxic;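 note: 0% = DMSO wells and -100% = cell-free medium wells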
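IDH1KD HT-1080 cells, 750/well, RPMI + 5% FBS; compound pinned after 2 h settling; 48 h, 37 °C; CellTiter-Glo luminescence; % activity normalised to DMSO and no-cell wells; curves fitted, classed by r2 and efficacy.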
HT1080NT lethal: kills 2HG-producing HT-1080-NT fibrosarcoma cells; HT-1080-NT fibrosarcoma viability, CellTiter-Glo ATP luminescence, 48 h; Potency, µM (highest dose often 46.1 µM), for inactives: top-dose activity, negative = less viability, usual class: cytotoxic; 360,000 tested, 1.6% active; AID 686970;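 note: NT is the 2HG producing partner of a matched IDH1 knockdown line; 0% = DMSO-treated cells and -100% = media-only wells without cells; nearly all actives have a fitted effect of over 55% in size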
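Fibrosarcoma NT cells, 750 per well in 5% FBS RPMI, were exposed to compound for 48 hours. Viability: CellTiter-Glo luminescence.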
The depositor's hits bear a star; u = inconclusive; x = not tested or not shown; [ ] = remark or other dose. This is a sample that favours compounds with a hit; in the whole collection about 17% have one here. Calls come from the whole dose curve; as a rule, active = well fitted curve in the direction sought with a large enough effect; inconclusive = small, poorly fitted or top-dose-only effect, or another doubt; inactive = no such curve, though single readings can be large; an effect the other way counts as inactive or inconclusive. Potency is the fitted concentration of half-maximal effect.

SMILES | TGFb inhibitor | TDP1 cell noCPT | TDP1 cell CPT | HepG2 viability | HT1080 IDH1KD tx | HT1080NT lethal
CC(C)CCN1CCN(C2CCN(c3ccc4c(c3)OCO4)CC2)CC1CCO (centres undefined) | -3% | -24% | 9% | -1% | -5% | -28%
COc1ccc(C(=O)Nc2cccc(NC(=O)c3cccs3)c2)cc1OC | -13% | 13µM* | 15µM* | -26% | -15% | 3%
CCOc1cc(Cl)c(NC(=O)CC)cc1OCC | -5% | 1% | -2% | -17% | 4% | 2%
CN(CCC#N)C(=O)CSc1nnc(-c2c[nH]c3ccccc23)o1 | 40% | 1% | 1% | -5% | 5% | 6%
Cc1ccc(SCc2nc(-c3ccc(C(=O)NCc4ccc(Cl)cc4)cc3)oc2C)cc1 | -2% | 9.2µM* | 15µM* | 11% | x | x
COc1ccc(CN(C)C(C)C(=O)Nc2ccc(S(=O)(=O)N3CCCCC3)cc2)c(OC)c1 (centres undefined) | -3% | u | u | -5% | -20% | -20%
COc1cc2c(C(=O)N3CCN(c4cccc(Cl)c4)CC3)cn(CC(C)C)c(=O)c2cc1OC | u | u | 23µM* | -26% | u | -23%
CC(=O)c1sc(NC(=O)CCCOc2ccc(Cl)cc2)nc1C | 0% | -8% | -8% | -1% | -8% | 0%
Nc1ccc(N2CCN(C(=O)c3cccs3)CC2)cc1 | -20% | 15µM* | u | -15% | -1% | -1%
COc1ccc(N(C)C(=O)CCC(=O)Nc2ccc3nc(N4CCOCC4)cc(C)c3c2)c(OC)c1 | 6% | 16µM* | u | -24% | -5% | -28%
CC(C)c1csc(CN2CCN(Cc3ccc(F)cc3)C(CCO)C2)n1 (centres undefined) | 3.5µM* | -29% | -1% | 10% | -11% | -16%
COC1=CC(=NCl)C=CC1=NCl | -22% | 16µM* | 21µM* | -4% | 22% | 24%
COc1ccc(C2(OC)Oc3cc(OC)ccc3C(=O)C2(O)OC)cc1 (centres undefined) | u | u | 23µM* | 0% | u | -6%
O=S(=O)(NCC1CCCO1)c1ccc(-c2ccc(Cl)cc2)cc1 (centres undefined) | -22% | 13µM* | 12µM* | -18% | -1% | -19%
CCn1c2c(c(=O)n3ncc(C(=O)Nc4ccc(F)c(Cl)c4)c13)CN(Cc1ccc(OC)cc1)CC2 | u | u | u | -7% | x | x
CCCCCCOc1ccc(/C(C)=N/NC2=NCCN2)cc1 | u | u | u | 14µM* | -7% | -19%
COc1cccc(NC(=O)CN(C)S(=O)(=O)c2ccc3nc(C)sc3c2)c1 | x | -25% | -30% | -27% | x | x
CCN(CC(=O)Nc1ccc(NC(C)=O)cc1)C(=O)CCCOc1ccc(C(C)(C)C)cc1 | u | 23µM* | 18µM* | -12% | u | -30%
Cc1ccc(C(=O)N(Cc2cc3cccc(C)c3nc2N(C)C)CC2CCCO2)cc1 (centres undefined) | x | -7% | 9% | x | x | x
CNc1nc(Nc2ccc(C(C)=O)cc2)nc(OC(C(F)(F)F)C(F)(F)F)n1 | 31% | 23µM* | u | 8% | -23% | -14%
CCC(C)c1ccc(NC(=O)NCCN2CCCCC2)cc1 (centres undefined) | -3% | -25% | u | -19% | u | u
O=C(CNc1cccc(S(=O)(=O)N2CCCC2)c1)Nc1cccc(Br)c1 | u | 21µM* | u | -28% | -23% | -21%
Brc1cccc(CN2CCCCCC2)c1 | -5% | 11% | -16% | 14% | 14% | 4%
Cc1ccc(S(=O)(=O)c2nnn3c2nc(N2CCOCC2)c2ccccc23)c(C)c1 | -1% | u | u | -2% | -4% | -1%
COc1ccccc1NC(=O)CN1CCN(C2c3ccccc3-c3ccccc32)CC1 | -5% | 21µM* | 18µM* | -34% | u | u
SMILES | TGFb inhibitor | TDP1 cell noCPT | TDP1 cell CPT | HepG2 viability | HT1080 IDH1KD tx | HT1080NT lethal
COC(=O)[C@]12CCCCC=C1N(CCc1ccc(OC)c(OC)c1)C(=O)[C@H](CC(=O)NCc1ccc(OC)c(OC)c1)C2 | x | 16µM* | 29µM* | x | -11% | 1%
CNC(=S)NNC(=O)c1sc2cc(C(F)(F)F)cnc2c1-c1ccccn1 | 0% | u | 6% | 2.5µM* | 6% | 13%
CCCCOc1ccc(N(CC(=O)NC2CCCCC2)C(=O)c2snc(C(N)=O)c2N)cc1 | -26% | 16µM* | u | 2% | 23% | 21%
O=C(c1cn(-c2ccccc2)nc1-c1ccc(Br)cc1)N1CCOCC1 | -7% | -18% | -6% | -7% | 14% | 2%
COCC(C)NC(=O)c1ccc2nc(-c3ccccc3)c(-c3ccccc3)nc2c1 (centres undefined) | 1% | 21µM* | u | -11% | -9% | 3%
Cc1ccc(-c2cc(C(=O)N/N=C/c3c(C)nn(-c4ccccc4)c3C)n[nH]2)s1 | 13µM* | 0.82µM* | 0.65µM* | -31% | 1.8µM* | 1.6µM*
Clc1ccc2c(N3CCCC3)ccnc2c1 | -8% | u | u | -36% | -14% | -21%
Cc1ccc(C(C)NC(=S)NCc2ccc(F)cc2)c(C)c1 (centres undefined) | u | 16µM* | 21µM* | -1% | 8% | -8%
C=C(C)CNC(=S)NNC(=O)c1ccco1 | u | 1% | 2% | -53% | u | 2µM*
CCCC[P+](CCCC)(CCCC)Cc1ccc(NC(=O)[C@@H](Cc2ccc3ccccc3c2)NC(=NC2CCCCC2)NC2CCCCC2)cc1 | x | 17µM* | 13µM* | x | x | x
COC(=O)N/N=C/c1cn(CC(C)COc2ccccc2)c2ccccc12 (centres undefined) | 0% | 23µM* | u | -16% | -15% | 1%
O=C(NCCOc1ccccc1F)c1ccc2c(=O)n3c(nc2c1)CCC3 | -13% | -18% | u | -18% | 4% | 6%
CCSc1nc(-c2ccccc2OC)nc2c1Cc1c(CO)cnc(C)c1O2 | -16% | 8.2µM* | 8.2µM* | -23% | x | x
Cc1ccc(NS(=O)(=O)c2ccc(OCC(=O)NCc3cccnc3)cc2)cc1 | -21% | -5% | -15% | -19% | 3% | -7%
Cc1c(CNCCCc2ccccc2)c(C(=O)O)c(C)n1Cc1ccc(Cl)cc1 | -15% | 21µM* | u | -28% | x | x
